Records with an inconclusive call do not appear. The source made the active and inactive calls. Unless noted, calls follow the shape of the dose curve; as a rule, active = well fitted curve in the direction sought with a large enough effect in the repeat runs; inconclusive = weak or mixed curves; inactive = no such curve, though single readings can be large; an effect the other way counts as inactive or inconclusive. Residues, ends and D or L forms follow the SMILES beside them.
How the values were obtained:
[1] = qHTS assay to identify small molecule antagonists of the vitamin D receptor (VDR) signaling pathway - cell viability counter screen (AID 743225); also: nearly all actives have a fitted effect of over 50% in size
In short: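 In this counter screen, VDR-bla HEK 293T cells receive test compound plus 3 nM final calcitriol for 16 h at 37C. Room-temperature steps of 2 h with the beta-lactamase substrate, then 30 min with CellTiter-Glo, precede the luminescence read.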

[2] = qHTS assay to identify small molecule agonists of the NFkB signaling pathway (AID 1159509; active = well fitted curve in the direction sought with a large enough effect in the signal ratio in the repeat runs, not every such curve was filed as active; the % refers to the signal ratio; also: series mostly up to about 61 µM)
In short: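 After overnight attachment, reporter cells received test compounds, DMSO or positive controls and were incubated 5 hr at 37 C. FRET substrate was then added for 1.5 hr at room temperature before dual-emission fluorescence reading.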

[3] = qHTS assay to identify small molecule agonists of the NFkB signaling pathway - cell viability counter screen (AID 1159515; calls by dose curve; also: series mostly up to about 61 µM; nearly all actives have a fitted effect of over 55% in size)
In short: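 Using the same wells as the NFkB reporter read, ME-180 NFkB-bla cells given compounds for 5 hr were assessed for viability via CellTiter-Glo, with luminescence taken after a 30 min room-temperature incubation.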

[4] = qHTS assay to identify small molecule agonists of the endoplasmic reticulum stress response signaling pathway (AID 1159516; active = well fitted activation curve with a large enough effect in the signal ratio in the repeat runs, not every such curve was filed as active; the % refers to the signal ratio)
In short: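 An ESRE-bla HeLa cell assay: compounds were pin-transferred from DMSO onto overnight-plated cells and left 5 hr at 37 C. Substrate was then loaded for 2 hr at room temperature before reading fluorescence at 460 nm and 530 nm.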

[5] = qHTS assay to identify small molecule agonists of the endoplasmic reticulum stress response signaling pathway - cell viability counter screen (AID 1159517; calls by dose curve;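 also: HeLa cells carrying an ER stress response element beta-lactamase reporter; series mostly up to about 61 µM; nearly all actives have a fitted effect of over 50% in size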)
In short: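 Counter-screen wells were identical to the reporter wells. Cells were plated at 1,500 per well and dosed for 5 hr, then read for luminescence 30 min after CellTiter-Glo addition.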

[6] = qHTS assay to identify small molecule antagonists of the retinoid-related orphan receptor gamma (ROR-gamma) signaling pathway - cell viability counter screen (AID 1159520); also: nearly all actives have a fitted effect of over 50% in size
In short: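 Tet-on ROR gamma CHO cells were given compounds for 2 hr, then doxycycline hyclate at 1 uM final, and incubated 16 hr at 37 C. Viability was measured as ATP content by CellTiter-Glo luminescence.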

[7] = target: Nuclear receptor ROR-gamma (Homo sapiens) (UniProt P51449); assay: qHTS assay to identify small molecule antagonists of the retinoid-related orphan receptor gamma (ROR-gamma) signaling pathway (AID 1159521;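 also: CHO cells with doxycycline inducible ROR-gamma driving an RORE luciferase reporter; top concentration of the series differs between compounds; nearly all actives have a fitted effect of over 50% in size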)
In short: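 Screening format: cell-based luciferase reporter in CHO cells with doxycycline-inducible RORγ. Compound pre-exposure lasts 2 h, doxycycline is 1 uM final, induction runs 16 h at 37 C, and ONE-Glo luminescence is read.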

[8] = qHTS assay to identify small molecule agonists of the AP-1 signaling pathway (AID 1159526; calls by dose curve)
[9] = qHTS assay to identify small molecule agonists of the RXR signaling pathway - cell viability counter screen (AID 1159529)
In short: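 Viability read-out for the RXR-alpha agonist qHTS: luminescent CellTiter-Glo signal after 30 min at RT. HEK 293T bla reporter cells, 2% charcoal-stripped FBS, 16 hr compound incubation; tetraoctyl ammonium bromide as cytotoxic control.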

[10] = qHTS assay to identify small molecule antagonists of the retinoid acid receptor (RAR) signaling pathway - cell viability counter screen (AID 1159551); also: nearly all actives have a fitted effect of over 35% in size
In short: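 Retinol-stimulated (1 uM final) C3RL4 cells, compound 6 h, 37 C; readout CellTiter-Glo luminescence (ATP) after 30 min RT incubation.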

[11] = qHTS assay to identify small molecule agonists of the AP-1 signaling pathway - cell viability counter screen (AID 1159525; calls by dose curve; also: nearly all actives have a fitted effect of over 55% in size)
In short: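 AP-1-bla ME-180 cells in Opti-MEM with 0.5% dialyzed FBS, compound exposure 5 h at 37 C in 15-point titration. Viability read in the same wells as ATP content by CellTiter-Glo luminescence, normalised to tetra-n-octylammonium bromide and DMSO controls.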

[12] = qHTS assay to identify small molecule antagonists of the retinoic acid receptor (RAR) signaling pathway (AID 1159552; also: nearly all actives have a fitted effect of over 50% in size)
In short: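 Using a RARE-driven luciferase construct in C3RL4 cells, retinol at 1 uM final provided the agonist stimulus while compounds were co-applied. After 6 hours at 37 C, luminescence was recorded to flag inhibitors of retinol signaling.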

[13] = qHTS assay to identify small molecule agonists of the retinoic acid receptor (RAR) signaling pathway (AID 1159553)
In short: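 Reporter readout comes from luciferase under RARE control in C3RL4 cells; compound exposure lasts 6 hr at 37 C in 5% CO2, and luminescence is recorded following a 30 min room-temperature incubation with reagent.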

[14] = target: Retinoic acid receptor RXR-alpha (Homo sapiens) (UniProt P19793); assay: qHTS assay to identify small molecule agonists of the RXR signaling pathway (AID 1159527; calls by dose curve; also: nearly all actives have a fitted effect of over 35% in size)
In short: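 Fluorescence ratio readout (460 vs 530 nm) from GeneBLAzer RXR-alpha HEK 293T cells after 16 hr compound treatment; cells seeded 5 hr beforehand in low-serum, charcoal-stripped medium.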

[15] = qHTS assay to identify small molecule antagonists of the estrogen related receptor (ERR) signaling pathway - cell viability counter screen (AID 1224818);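 also: series mostly up to about 46 µM; viability measured after 17.5 h of compound exposure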
In short: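 After a 6 h pre-incubation, ERR cells were dosed by pin tool with compounds, positive/negative controls or DMSO alone. Following 17.5 h at 37 C and 30 min with CellTiter-Fluor, fluorescence was recorded.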

[16] = qHTS assay to identify small molecule antagonists of the estrogen related receptor signaling pathway with the pleiotropic PPARgamma coactivator (PGC) cell viability counter screen (AID 1224822;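 also: series mostly up to about 46 µM; viability read after 17.5 h compound exposure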)
In short: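 PGC/ERR cells were plated at 2,000 per well and allowed 6 h to settle before compound addition. Following 17.5 h at 37 C, CellTiter-Fluor reagent was added and fluorescence was read 30 min later.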

[17] = qHTS assay to identify small molecule antagonists of the estrogen related receptor (ERR) signaling pathway (AID 1224819)
In short: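 Luminescence readout (One-Glo, 30 min, RT) of ERR cell line after 18 h compound exposure at 37 C; cells seeded 2,000/well, pre-incubated 6 h, compounds pinned from DMSO stocks.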

[18] = qHTS assay to identify small molecule agonists of the estrogen related receptor (ERR) signaling pathway (AID 1224820)
In short: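 Quantitative HTS of the LOPAC library used NTP ERR reporter cells treated 18 h at 37 C. Signal is luminescence after One-Glo addition and a 30 min room-temperature incubation.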

Measured: Potency

Chain of Retinoic acid receptor RXR-alpha (Homo sapiens) (P19793 whole entry, looked up): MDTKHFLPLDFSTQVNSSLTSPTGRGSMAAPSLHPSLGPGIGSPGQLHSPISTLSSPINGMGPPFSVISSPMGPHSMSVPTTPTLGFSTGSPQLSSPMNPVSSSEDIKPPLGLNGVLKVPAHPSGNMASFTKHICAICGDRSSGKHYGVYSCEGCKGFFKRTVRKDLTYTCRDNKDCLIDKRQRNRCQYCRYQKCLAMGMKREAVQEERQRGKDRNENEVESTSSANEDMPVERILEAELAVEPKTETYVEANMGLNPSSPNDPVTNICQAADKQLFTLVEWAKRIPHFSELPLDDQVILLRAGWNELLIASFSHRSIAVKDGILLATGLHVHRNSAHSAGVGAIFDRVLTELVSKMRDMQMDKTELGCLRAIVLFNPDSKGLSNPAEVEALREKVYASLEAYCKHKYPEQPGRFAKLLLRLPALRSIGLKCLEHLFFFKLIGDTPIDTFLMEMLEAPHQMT

NC(=O)NC1NC(=O)NC1=O (stereo unspecified)
inactive: [1] | [2] | [3] | [4] | [5] | [6] | [7] | [8] | [9] | [10]

O=NO
not listed: [14] | [15] | [16] | [17] | [18]
inactive: all other assays above

CC(C)[C@@H]1CC[C@@H](C)C[C@H]1O
not listed: [11] | [15] | [16] | [17] | [18]
inactive: all other assays above

O=C(O)CCCCCCCC(=O)O
not listed: [11] | [14] | [17] | [18]
inactive: all other assays above

NC(=O)c1ccccc1O
not listed: [11] | [14] | [15] | [16] | [17] | [18]
inactive: all other assays above

CC(O)CO (stereo unspecified)
not listed: [11] | [14] | [15] | [16] | [17] | [18]
inactive: all other assays above

Nc1ccn([C@H]2CC[C@@H](CO)O2)c(=O)n1
not listed: [11] | [12] | [13] | [14] | [17] | [18]
inactive: all other assays above

NS(=O)(=O)c1cc(C(=O)O)c(NCc2ccco2)cc1Cl
not listed: [11] | [12] | [14] | [15] | [16] | [17] | [18]
inactive: all other assays above

COC(=O)[C@H](Cc1ccccc1)NC(=O)[C@@H](N)CC(=O)O (H-Asp-Phe-OMe)
not listed: [3] | [15] | [16] | [17] | [18]
inactive: all other assays above

CNC[C@H](O)c1cccc(O)c1
not listed: [7] | [11]
inactive: all other assays above
